Where “and” joins values, the source holds several entries; their conditions need not be identical. Identical values can stand only once. In all, about 5,500 compounds went through this assay and about 2,000 (36%) were called active. Roughly 18% stayed inconclusive and do not appear here. Cut-off read from the data, not from the text of the source: active = normalized growth mostly below about 0.91 (no sharp cut-off); inconclusive = no clear call, values can overlap the other calls; inactive = mostly above about 0.92. The list shows a part of the results.
Experiment: chemical genetic growth profiling, strain panel (AID 1159580);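 note: tested at 20 µM; growth read once vehicle control cultures reached saturation at 30 °C; 1 = growth at the plate median or of vehicle wells; lower values mean less growth of the strain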
Details: S. cerevisiae deletion strains, growth OD

Measured: normalized growth

COC(=O)[C@@H]1OC(=O)[C@H]2O[C@@]23[C@@]1(C)CCC1[C@@]2(C)CCC(=O)C(C)(C)C2C[C@@H](OC(C)=O)[C@]13C (some centres not stated)
inactive: locus YAL021C, strain ccr4, hits give low values 1.04 | locus YAL026C, strain drs2, hits give low values 0.992 | locus YAL030W, strain snc1, hits give low values 0.989 | locus YBL061C, strain skt5, hits give low values 0.994 | locus YBR009C, strain hhf1, hits give low values 1.03 | locus YBR021W, strain FUR4, hits give low values 0.997 | locus YBR023C, strain chs3, hits give low values 1 | locus YBR171W, strain sec66, hits give low values 0.959 | locus YBR229C, strain ROT2, hits give low values 1.01 | locus YBR231C, strain swc5, hits give low values 0.974 | locus YBR279W, strain paf1, hits give low values 1.02 | locus YCL011C, strain gbp2, hits give low values 0.998 | locus YCL016C, strain dcc1, hits give low values 1.03 | locus YCL029C, strain bik1, hits give low values 0.997 | locus YCL069W, strain vba3, hits give low values 0.987 | locus YCR088W, strain abp1, hits give low values 0.972 | locus YDL005C, strain med2, hits give low values 0.969 | locus YDL035C, strain GPR1, hits give low values 0.998 | locus YDL040C, strain nat1, hits give low values 0.987 | locus YDL074C, strain BRE1, hits give low values 1.01 | locus YDL101C, strain DUN1, hits give low values 1.02 | locus YDL134C, strain PPH21, hits give low values 1.01 | locus YDL185W, strain tfp1, hits give low values 1.01 | locus YDL192W, strain arf1, hits give low values 0.988 | locus YDR001C, strain nth1, hits give low values 0.983 | locus YDR069C, strain doa4, hits give low values 0.953 | locus YDR101C, strain arx1, hits give low values 0.993 | locus YDR137W, strain rgp1, hits give low values 1 | locus YDR159W, strain sac3, hits give low values 0.92 | locus YDR162C, strain NBP2, hits give low values 0.999 | locus YDR195W, strain ref2 0.926 | locus YDR297W, strain sur2, hits give low values 1 | locus YDR318W, strain mcm21, hits give low values 1.01 | locus YDR334W, strain swr1, hits give low values 0.967 | locus YDR388W, hits give low values 1.01 | locus YDR392W, strain spt3, hits give low values 0.993 | locus YDR502C, strain sam2, hits give low values 1.02 | locus YEL003W, strain gim4, hits give low values 0.986 | locus YEL037C, strain rad23, hits give low values 0.974 | locus YEL061C, strain CIN8 (second series), hits give low values 0.975 | locus YEL061C, strain CIN8, hits give low values 1 | locus YER015W, strain faa2, hits give low values 0.98 | locus YER016W, strain bim1, hits give low values 0.98 | locus YER110C, hits give low values 1 | locus YER111C, strain swi4, hits give low values 0.984 | locus YER155C, strain BEM2 (second series), hits give low values 1.01 | locus YER155C, strain BEM2, hits give low values 1.01 | locus YER167W, strain BCK2, hits give low values 0.988 | locus YFR010W, strain ubp6, hits give low values 0.966 | locus YGL078C, strain dbp3, hits give low values 1.02 | locus YGL086W, strain mad1, hits give low values 1 | locus YGL167C, strain pmr1, hits give low values 0.993 | locus YGL173C, strain kem1, hits give low values 0.985 | locus YGL227W, strain vid30, hits give low values 0.986 | locus YGL240W, strain doc1, hits give low values 0.953 | locus YGL248W, strain PDE1, hits give low values 1.02 | locus YGL253W, strain hxk2, hits give low values 0.958 | locus YGR135W, strain pre9, hits give low values 1.06 | locus YGR252W, strain gcn5, hits give low values 1.05 | locus YHR013C, strain ard1, hits give low values 1 | locus YHR027C, strain rpn1, hits give low values 0.976 | locus YHR030C, strain SLT2, hits give low values 1 and 0.997 | locus YHR079C, strain IRE1 (second series), hits give low values 1.01 | locus YHR079C, strain IRE1, hits give low values 0.999 | locus YHR094C, strain hxt1, hits give low values 1.02 | locus YHR129C, strain ARP1, hits give low values 1.01 | locus YHR142W, strain chs7, hits give low values 0.976 | locus YHR200W, strain rpn10, hits give low values 1.02 | locus YIL066C, strain RNR3, hits give low values 0.984 | locus YIL073C, strain SPO22, hits give low values 0.998 | locus YIL125W, strain kgd1, hits give low values 1 | locus YIR030C, strain dcg1, hits give low values 0.998 | locus YJL092W, strain hpr5, hits give low values 0.971 | locus YJL095W, strain BCK1 (second series), hits give low values 0.964 | locus YJL095W, strain BCK1, hits give low values 1.03 and 0.994 | locus YJL115W, strain asf1, hits give low values 0.965 | locus YJL129C, strain trk1, hits give low values 0.939 | locus YJL134W, strain LCB3, hits give low values 0.994 | locus YJL154C, strain vps35, hits give low values 0.989 | locus YJL164C, strain tpk1, hits give low values 1.03 | locus YJL166W, strain qcr8, hits give low values 0.972 | locus YJL168C, strain set2, hits give low values 1.01 | locus YJL187C, strain SWE1 (second series), hits give low values 1.04 | locus YJR066W, strain TOR1, hits give low values 0.912 | locus YKL009W, strain mrt4, hits give low values 0.977 | locus YKL068W, hits give low values 0.998 | locus YKL085W, strain MDH1 (second series), hits give low values 0.998 | locus YKL085W, strain MDH1, hits give low values 0.998 | locus YKL160W, strain elf1, hits give low values 1.07 | locus YKL190W, strain CNB1, hits give low values 1 | locus YKR001C, strain vps1, hits give low values 0.994 | locus YKR026C, strain gcn3, hits give low values 0.966 | locus YKR091W, strain srl3, hits give low values 0.992 | locus YLL001W, strain dnm1, hits give low values 0.992 | locus YLL026W, hits give low values 0.981 | locus YLL041C, strain sdh2, hits give low values 0.98 | locus YLR027C, strain aat2, hits give low values 0.99 | locus YLR039C, strain RIC1, hits give low values 1.03 | locus YLR058C, strain SHM2, hits give low values 1.01 | locus YLR102C, strain apc9, hits give low values 1 | locus YLR113W, strain HOG1, hits give low values 1.01 | locus YLR221C, strain rsa3, hits give low values 0.987 | locus YLR258W, strain gsy2, hits give low values 1 | locus YLR262C, strain YPT6 (second series), hits give low values 1 | locus YLR268W, strain sec22, hits give low values 0.991 | locus YLR320W, strain mms22, hits give low values 0.995 | locus YLR342W, strain FKS1 (second series), hits give low values 1.04 | locus YLR342W, strain FKS1, hits give low values 0.992 | locus YLR357W, strain rsc2, hits give low values 0.967 | locus YLR370C, strain arc18, hits give low values 0.989 | locus YLR371W, strain rom2, hits give low values 0.997 | locus YLR384C, strain iki3, hits give low values 0.985 | locus YLR418C, strain cdc73, hits give low values 1.04 | locus YML016C, strain PPZ1, hits give low values 1 | locus YML032C, strain rad52, hits give low values 0.996 | locus YML120C, strain ndi1, hits give low values 1.01 | locus YML124C, strain tub3, hits give low values 1.01 | locus YMR058W, strain fet3, hits give low values 0.993 | locus YMR078C, strain ctf18, hits give low values 1.01 | locus YMR125W, strain sto1, hits give low values 0.983 | locus YMR129W, hits give low values 0.987 | locus YMR205C, strain PFK2, hits give low values 1.01 | locus YMR223W, strain ubp8, hits give low values 1.01 | locus YMR231W, strain pep5, hits give low values 0.981 | locus YMR307W, strain GAS1, hits give low values 0.917 | locus YNL067W, strain RPL9B, hits give low values 1.04 | locus YNL071W, strain lat1, hits give low values 0.976 | locus YNL153C, strain GIM3, hits give low values 1.03 | locus YNL183C, strain NPR1, hits give low values 0.929 | locus YNL209W, strain ssb2, hits give low values 0.982 | locus YNL233W, strain BNI4, hits give low values 1.02 | locus YNL248C, strain rpa49, hits give low values 0.907 | locus YNL250W, strain rad50, hits give low values 1.03 | locus YNL271C, strain bni1, hits give low values 1.01 | locus YNL298W, strain CLA4, hits give low values 0.993 | locus YNL307C, strain MCK1, hits give low values 1.02 | locus YNL322C, strain KRE1 (second series), hits give low values 0.959 | locus YNR049C, strain mso1, hits give low values 0.966 | locus YNR052C, strain pop2, hits give low values 1.03 | locus YOL006C, strain TOP1, hits give low values 1.02 | locus YOL012C, strain htz1 1.17 | locus YOL147C, strain pex11, hits give low values 0.998 | locus YOR001W, strain rrp6, hits give low values 0.909 | locus YOR061W, strain CKA2, hits give low values 0.987 | locus YOR069W, strain VPS5, hits give low values 0.999 | locus YOR070C, strain gyp1, hits give low values 1 | locus YOR080W, strain dia2, hits give low values 0.978 | locus YOR083W, strain WHI5, hits give low values 1.08 | locus YOR106W, strain vam3, hits give low values 1.03 | locus YOR136W, strain idh2, hits give low values 1.01 | locus YOR144C, strain elg1, hits give low values 1 | locus YOR184W, strain ser1, hits give low values 0.981 | locus YOR231W, strain MKK1, hits give low values 0.98 | locus YOR265W, strain rbl2, hits give low values 0.976 | locus YOR270C, strain vph1, hits give low values 1.02 | locus YOR290C, strain snf2, hits give low values 0.996 | locus YOR316C, strain cot1, hits give low values 1.01 | locus YPL051W, strain arl3, hits give low values 1.02 | locus YPL078C, strain atp4, hits give low values 1.04 | locus YPL106C, strain sse1, hits give low values 0.997 | locus YPL240C, strain hsp82, hits give low values 0.976 | locus YPL256C, strain CLN2, hits give low values 0.979 | locus YPR119W, strain clb2, hits give low values 1.01 | locus YPR141C, strain kar3, hits give low values 1.01 | locus YPR163C, strain tif3, hits give low values 1.01 | locus YPR167C, strain met16, hits give low values 1.02 | strain wtn01, hits give low values 0.998

From PubChem BioAssay AID1159580 (chemical genetic matrix, 2015)
